Assay results as given in the supplement of paper PMC10849652.
Of roughly 7,900 targets only a part is listed; those with a hit were picked by preference. About 0.6% of all pairs of compound and target were hits.

What follows are targets tested with Cc1ccc(NC(=O)c2ccc(CN3CC[C@H](N(C)C)C3)c(C(F)(F)F)c2)cc1Nc1nccc(-c2cncnc2)n1 [bafetinib] (assay: log2 fold change, soluble protein after heating vs DMSO (PISA); higher = thermal stabilisation; K562 cells, 10 uM, 30 min; active = over 0.2 and 3.5 SD of the protein, either way, in both replicates (recomputed)).
How it was run: (§1)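 Soluble protein was defined as the supernatant after 21,000xg for 90 min. It came from K562 cells at 2×10^6 cells/mL given 10 μM compound for 30 min, heated in aliquots for 3 min across 48°C-58°C, pooled, and extracted in PBS with 0.5% NP-40 at 4°C, and was quantified by TMTpro 16plex LC-MS/MS with equalised channel sums. Thermal stability against control samples, from duplicates, is reported as log2 fold change.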

Sequence of UniProt P68104 (P68104 whole entry, looked up): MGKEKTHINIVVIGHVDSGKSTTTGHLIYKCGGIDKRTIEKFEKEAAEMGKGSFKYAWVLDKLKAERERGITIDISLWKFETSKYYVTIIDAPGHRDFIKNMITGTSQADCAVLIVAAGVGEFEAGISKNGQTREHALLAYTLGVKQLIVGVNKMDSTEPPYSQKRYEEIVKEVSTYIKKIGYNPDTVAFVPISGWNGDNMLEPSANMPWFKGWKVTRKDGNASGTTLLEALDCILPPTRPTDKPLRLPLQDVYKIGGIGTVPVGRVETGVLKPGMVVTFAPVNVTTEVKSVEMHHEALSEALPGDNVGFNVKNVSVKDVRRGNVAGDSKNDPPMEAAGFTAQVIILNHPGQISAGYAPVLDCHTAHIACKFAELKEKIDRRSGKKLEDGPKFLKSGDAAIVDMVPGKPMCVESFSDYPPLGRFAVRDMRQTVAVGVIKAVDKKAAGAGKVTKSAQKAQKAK
Sequence of UniProt Q6UX07 (Q6UX07 whole entry, looked up): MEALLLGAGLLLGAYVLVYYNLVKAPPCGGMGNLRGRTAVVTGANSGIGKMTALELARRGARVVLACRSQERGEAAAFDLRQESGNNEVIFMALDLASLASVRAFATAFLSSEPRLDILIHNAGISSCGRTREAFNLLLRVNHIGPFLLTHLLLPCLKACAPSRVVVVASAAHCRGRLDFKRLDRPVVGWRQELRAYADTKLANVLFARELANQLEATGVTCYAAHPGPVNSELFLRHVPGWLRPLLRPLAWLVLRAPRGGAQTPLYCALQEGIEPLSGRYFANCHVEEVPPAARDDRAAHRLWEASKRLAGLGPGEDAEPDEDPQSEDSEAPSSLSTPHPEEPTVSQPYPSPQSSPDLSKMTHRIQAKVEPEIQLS
Sequence of UniProt Q8WV16 (Q8WV16 whole entry, looked up): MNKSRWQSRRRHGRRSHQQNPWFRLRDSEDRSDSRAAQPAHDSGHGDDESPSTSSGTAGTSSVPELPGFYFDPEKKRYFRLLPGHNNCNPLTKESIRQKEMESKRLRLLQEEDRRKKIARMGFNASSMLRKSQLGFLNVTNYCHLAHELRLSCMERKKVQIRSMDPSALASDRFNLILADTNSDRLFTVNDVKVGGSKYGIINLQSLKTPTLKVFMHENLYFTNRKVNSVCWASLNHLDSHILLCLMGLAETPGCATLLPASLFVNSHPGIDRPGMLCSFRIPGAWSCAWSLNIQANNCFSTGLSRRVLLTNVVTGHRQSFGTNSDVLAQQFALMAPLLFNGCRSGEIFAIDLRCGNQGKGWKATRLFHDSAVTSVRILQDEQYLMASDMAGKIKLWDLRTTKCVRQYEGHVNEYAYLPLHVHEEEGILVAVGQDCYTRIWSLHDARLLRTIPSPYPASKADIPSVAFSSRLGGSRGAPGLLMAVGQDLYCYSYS
Sequence of UniProt Q86YN1 (Q86YN1 whole entry, looked up): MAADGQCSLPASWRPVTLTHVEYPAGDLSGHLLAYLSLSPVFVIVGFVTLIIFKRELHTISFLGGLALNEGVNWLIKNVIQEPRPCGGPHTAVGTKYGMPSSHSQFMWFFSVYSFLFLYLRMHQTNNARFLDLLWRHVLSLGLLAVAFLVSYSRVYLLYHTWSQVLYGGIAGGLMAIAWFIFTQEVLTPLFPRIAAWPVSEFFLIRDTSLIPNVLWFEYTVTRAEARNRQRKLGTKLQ
Sequence of UniProt Q9Y6B2 (Q9Y6B2 whole entry, looked up): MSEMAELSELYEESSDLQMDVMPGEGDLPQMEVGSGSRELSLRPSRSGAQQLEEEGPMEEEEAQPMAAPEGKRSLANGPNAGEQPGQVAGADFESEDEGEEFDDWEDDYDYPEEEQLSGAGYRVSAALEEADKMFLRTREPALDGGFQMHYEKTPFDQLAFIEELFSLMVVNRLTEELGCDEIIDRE
Sequence of UniProt Q9NQZ7 (Q9NQZ7 whole entry, looked up): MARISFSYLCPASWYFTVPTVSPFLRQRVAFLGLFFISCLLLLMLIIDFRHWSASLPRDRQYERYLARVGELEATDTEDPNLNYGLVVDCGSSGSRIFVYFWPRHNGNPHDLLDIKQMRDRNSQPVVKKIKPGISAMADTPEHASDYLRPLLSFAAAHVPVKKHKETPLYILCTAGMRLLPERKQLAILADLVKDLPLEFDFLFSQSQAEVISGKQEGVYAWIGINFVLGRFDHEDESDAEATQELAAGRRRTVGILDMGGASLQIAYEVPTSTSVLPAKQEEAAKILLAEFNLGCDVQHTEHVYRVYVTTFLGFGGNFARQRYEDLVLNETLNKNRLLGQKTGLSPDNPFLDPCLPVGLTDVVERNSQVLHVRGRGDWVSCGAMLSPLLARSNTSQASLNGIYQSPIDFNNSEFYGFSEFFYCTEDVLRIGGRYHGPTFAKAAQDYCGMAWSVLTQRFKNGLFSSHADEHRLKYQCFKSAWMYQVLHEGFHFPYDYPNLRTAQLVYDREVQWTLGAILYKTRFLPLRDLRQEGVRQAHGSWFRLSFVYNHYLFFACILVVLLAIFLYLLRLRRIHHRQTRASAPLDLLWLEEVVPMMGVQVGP
Sequence of UniProt Q9H410 (Q9H410 whole entry, looked up): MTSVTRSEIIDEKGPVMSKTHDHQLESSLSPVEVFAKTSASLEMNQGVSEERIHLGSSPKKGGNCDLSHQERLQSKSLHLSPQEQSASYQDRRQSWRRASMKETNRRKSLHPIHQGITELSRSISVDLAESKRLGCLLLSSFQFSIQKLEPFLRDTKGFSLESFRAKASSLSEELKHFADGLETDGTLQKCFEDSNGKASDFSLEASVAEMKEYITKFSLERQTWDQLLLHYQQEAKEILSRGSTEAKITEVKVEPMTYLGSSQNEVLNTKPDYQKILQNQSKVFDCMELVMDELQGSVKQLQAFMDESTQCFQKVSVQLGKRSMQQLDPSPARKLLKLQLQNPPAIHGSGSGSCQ
Sequence of UniProt Q96GQ7 (Q96GQ7 whole entry, looked up): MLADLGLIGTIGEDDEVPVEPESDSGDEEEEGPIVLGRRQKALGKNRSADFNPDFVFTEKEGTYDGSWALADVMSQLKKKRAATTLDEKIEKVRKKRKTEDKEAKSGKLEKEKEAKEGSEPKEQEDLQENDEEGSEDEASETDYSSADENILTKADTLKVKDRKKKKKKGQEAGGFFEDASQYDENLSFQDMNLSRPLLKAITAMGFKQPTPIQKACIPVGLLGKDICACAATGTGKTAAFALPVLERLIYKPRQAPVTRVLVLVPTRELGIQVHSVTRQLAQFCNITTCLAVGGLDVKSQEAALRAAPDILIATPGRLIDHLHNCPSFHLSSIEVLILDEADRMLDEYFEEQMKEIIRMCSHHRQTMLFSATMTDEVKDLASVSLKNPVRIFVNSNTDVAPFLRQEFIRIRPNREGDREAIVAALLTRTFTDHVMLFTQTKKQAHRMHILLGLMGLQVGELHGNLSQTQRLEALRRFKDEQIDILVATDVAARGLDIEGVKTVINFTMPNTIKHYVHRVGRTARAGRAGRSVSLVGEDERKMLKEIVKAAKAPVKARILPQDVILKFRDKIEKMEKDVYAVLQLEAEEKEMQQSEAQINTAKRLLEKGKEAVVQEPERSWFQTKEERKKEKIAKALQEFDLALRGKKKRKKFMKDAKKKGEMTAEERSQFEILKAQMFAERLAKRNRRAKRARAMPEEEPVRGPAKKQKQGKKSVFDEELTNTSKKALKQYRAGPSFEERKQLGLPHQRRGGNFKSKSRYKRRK
Sequence of UniProt Q9H777 (Q9H777 whole entry, looked up): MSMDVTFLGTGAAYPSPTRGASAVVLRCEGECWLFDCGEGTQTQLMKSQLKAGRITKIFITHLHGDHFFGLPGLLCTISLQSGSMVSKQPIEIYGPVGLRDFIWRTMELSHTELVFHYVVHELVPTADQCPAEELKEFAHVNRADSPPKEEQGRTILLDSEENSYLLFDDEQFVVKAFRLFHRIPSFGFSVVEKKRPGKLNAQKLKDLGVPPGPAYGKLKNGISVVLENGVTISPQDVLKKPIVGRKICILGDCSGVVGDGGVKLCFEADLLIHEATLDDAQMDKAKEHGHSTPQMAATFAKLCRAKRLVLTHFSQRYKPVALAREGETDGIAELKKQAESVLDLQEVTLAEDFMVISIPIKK
Sequence of UniProt Q92556 (Q92556 whole entry, looked up): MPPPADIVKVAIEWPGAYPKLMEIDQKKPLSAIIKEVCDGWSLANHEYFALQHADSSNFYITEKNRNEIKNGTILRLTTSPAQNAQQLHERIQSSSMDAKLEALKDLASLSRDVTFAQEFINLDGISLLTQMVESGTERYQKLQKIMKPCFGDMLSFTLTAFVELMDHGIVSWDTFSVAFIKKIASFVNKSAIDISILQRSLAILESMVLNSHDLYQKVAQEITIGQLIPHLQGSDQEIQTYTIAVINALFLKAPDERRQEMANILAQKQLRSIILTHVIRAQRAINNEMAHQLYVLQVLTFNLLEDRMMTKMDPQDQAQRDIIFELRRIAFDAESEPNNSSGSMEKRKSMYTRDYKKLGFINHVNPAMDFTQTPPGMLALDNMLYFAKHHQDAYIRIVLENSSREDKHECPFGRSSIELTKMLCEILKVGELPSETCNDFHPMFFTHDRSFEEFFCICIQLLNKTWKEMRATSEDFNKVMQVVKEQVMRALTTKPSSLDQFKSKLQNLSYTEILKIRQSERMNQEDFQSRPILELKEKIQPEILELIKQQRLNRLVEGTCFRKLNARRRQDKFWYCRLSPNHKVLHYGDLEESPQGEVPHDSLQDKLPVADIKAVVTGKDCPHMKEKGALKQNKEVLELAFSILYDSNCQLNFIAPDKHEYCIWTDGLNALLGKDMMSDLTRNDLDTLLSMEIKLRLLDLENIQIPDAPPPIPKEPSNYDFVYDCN
Sequence of UniProt O75822 (O75822 whole entry, looked up): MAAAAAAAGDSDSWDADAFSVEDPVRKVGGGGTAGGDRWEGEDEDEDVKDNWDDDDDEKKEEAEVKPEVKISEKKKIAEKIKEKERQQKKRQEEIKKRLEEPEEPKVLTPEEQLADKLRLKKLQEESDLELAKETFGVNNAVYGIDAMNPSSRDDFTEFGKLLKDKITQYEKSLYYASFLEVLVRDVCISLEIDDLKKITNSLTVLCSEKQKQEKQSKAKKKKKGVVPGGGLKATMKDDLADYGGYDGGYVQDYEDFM

| Target | log2 fold change |
| --- | --- |
| DDX11 (UniProt Q96FC9) | -0.012 (inactive) |
| ELMO1 (UniProt Q92556) | 0.033 (inactive) |
| DENND1A isoform 6 (UniProt Q8TEH3) | -0.086 (inactive) |
| EIF3J isoform 2 (UniProt O75822) | -0.033 (inactive) |
| FAM193B (UniProt Q96PV7) | 0.19 (inactive) |
| DOLPP1 (UniProt Q86YN1) | -0.089 (inactive) |
| ENTPD7 (UniProt Q9NQZ7) | -0.165 (inactive) |
| DSN1 (UniProt Q9H410) | 0.063 (inactive) |
| EZH2 isoform 2 (UniProt Q15910) | 0.146 (inactive) |
| DNAL1 (UniProt Q4LDG9) | 0.035 (inactive) |
| DOP1A (UniProt Q5JWR5) | -0.091 (inactive) |
| DYNC1I2 isoform 2 (UniProt Q13409) | -0.038 (inactive) |
| EEF1A1 (UniProt P68104) | -0.114 (inactive) |
| DNAJB1 (UniProt M0R128) | -0.252 (inactive) |
| CTNNBL1 (UniProt Q8WYA6) | -0.12 (inactive) |
| EIF4G3 isoform 3 (UniProt O43432) | -0.01 (inactive) |

What follows are targets tested with Cc1cccc(CC(=O)N2CCc3c2ccc(-c2cn(C)c4ncnc(N)c24)c3F)n1 in the same assay as above.
How it was run: as §1

| Target | log2 fold change |
| --- | --- |
| DCAF12 (UniProt Q5T6F0) | 0.124 (inactive) |
| ERF (UniProt P50548) | 0.194 (inactive) |
| EID1 (UniProt Q9Y6B2) | -0.438 (inactive) |
| FAM117B (UniProt Q6P1L5) | 0.01 (inactive) |
| DHRS13 (UniProt Q6UX07) | -0.208 (inactive) |
| CWF19L2 (UniProt Q2TBE0) | -0.285 (inactive) |
| EEF2K (UniProt O00418) | 0.007 (inactive) |
| DCAF4 (UniProt Q8WV16) | -0.423 (active) |
| EIF4G1 (UniProt Q04637) | 0.017 (inactive) |
| EHBP1 (UniProt Q8NDI1) | -0.154 (inactive) |
| CTSS (UniProt P25774) | -0.063 (inactive) |
| DDX27 (UniProt Q96GQ7) | -0.093 (inactive) |
| ELAC1 (UniProt Q9H777) | 0.124 (inactive) |

Each target was assayed with Cc1cn(-c2cc(NC(=O)c3ccc(C)c(Nc4nccc(-c5cccnc5)n4)c3)cc(C(F)(F)F)c2)cn1 [nilotinib] in the same assay as above.
How it was run: as §1

| Target | log2 fold change |
| --- | --- |
| DDX11 (UniProt Q96FC9) | 0.098 (inactive) |
| EID1 (UniProt Q9Y6B2) | -0.022 (inactive) |
| ELMO1 (UniProt Q92556) | -0.038 (inactive) |
| DHRS13 (UniProt Q6UX07) | 0.197 (inactive) |
| EIF3J isoform 2 (UniProt O75822) | -0.101 (inactive) |
| ELF1 (UniProt P32519) | 0.096 (inactive) |
| DOLPP1 (UniProt Q86YN1) | 0.035 (inactive) |
| ENTPD7 (UniProt Q9NQZ7) | -0.104 (inactive) |
| DDX46, A0A0C4DG89 | 0.151 (inactive) |
| DSN1 (UniProt Q9H410) | 0.082 (inactive) |
| DCAF4 (UniProt Q8WV16) | -0.204 (inactive) |
| FAM135A (UniProt Q9P2D6) | 0.054 (inactive) |
| DDX27 (UniProt Q96GQ7) | -0.193 (inactive) |
| EEF1A1 (UniProt P68104) | 0.042 (inactive) |
| ELAC1 (UniProt Q9H777) | 0.145 (inactive) |
| EIF4G3 isoform 3 (UniProt O43432) | -0.043 (inactive) |
